Test results: PubChem BioAssay (EPA / NIEHS)
Inconclusive results are not listed. Active and inactive are the calls of the source. Rule for the calls: active = hit-call score of the fitted dose curve at least 0.9, where 1 is the maximum; inconclusive = response in the unintended direction; inactive = score below 0.9.

Assay: TOX21_p53_BLA_p3_viability: Viability Assessment in the Tox21 HCT-116 p53 Agonism Beta-lactamase Assay, Phase 3 (AID 2283593);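 note: cells exposed to compound for 16 h before reading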
Method in brief: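 HCT116 cells, 4000/well, dosed 5 h after plating by pin transfer (217-fold dilution from DMSO stock) and incubated 16 h at 37C, 5% CO2. Viability read as ATP luminescence with CellTiter-Glo after 30 min at room temperature.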

Q: For `FC(F)(F)c1ccccc1`, which outcome is on record?
A: inactive

Q: With `CCCCCCCCCCCCCC=O` as the compound, how does the outcome read?
A: inactive

Q: For `CC(C)(CCl)c1ccccc1`, which outcome is on record?
A: inactive

Q: Which outcome does the source give for `CC(=O)OCC(=O)[C@@]1(O)CC[C@H]2[C@@H]3C[C@H](C)C4=CC(=O)C=C[C@]4(C)[C@H]3[C@@H](O)C[C@@]21C` here?
A: inactive

Q: Which outcome does the source give for `CC[C@@H](N)CO` here?
A: inactive

Q: For `COC(=O)c1cc(C(=O)OC)cc(S(=O)(=O)O)c1`, which outcome is on record?
A: inactive

Q: Which outcome does the source give for `CCCCC(=O)O[C@]1(C(=O)CO)CC[C@H]2[C@@H]3CCC4=CC(=O)CC[C@]4(C)[C@H]3[C@@H](O)C[C@@]21C` here?
A: inactive

Q: For `CC(C)(O)CCC(C)(C)O`, which outcome is on record?
A: inactive

Q: For `CC1CCCCN1CCCOC(=O)c1ccccc1` (stereo not drawn), which outcome is on record?
A: inactive

Q: With `CC(CC(=O)O)CC(C)(C)C` (stereo not drawn) as the compound, how does the outcome read?
A: inactive

Q: For `CCOC(=O)C(C)(C)C`, which outcome is on record?
A: inactive

Q: With `CC(C)Cc1ccc([C@H](C)C(=O)O)cc1` as the compound, how does the outcome read?
A: inactive

Q: With `CS(=O)(=O)O` as the compound, how does the outcome read?
A: inactive

Q: For `CCc1ccc(Br)cc1`, which outcome is on record?
A: inactive

Q: With `CCC=C1OC(=O)c2ccccc21` as the compound, how does the outcome read?
A: inactive

Q: For `C/C=C(/CC[C@@H](C)[C@H]1CC[C@H]2C3=CC[C@H]4[C@H](C)[C@@H](O)CC[C@]4(C)[C@H]3CC[C@]12C)C(C)C`, which outcome is on record?
A: inactive

Q: With `CCNC(=O)[C@@H]1CCCN1C(=O)[C@H](CCCN=C(N)N)NC(=O)[C@H](CC(C)C)NC(=O)[C@@H](CC(C)C)NC(=O)[C@H](Cc1ccc(O)cc1)NC(=O)[C@H](CO)NC(=O)[C@H](Cc1c[nH]c2ccccc12)NC(=O)[C@H](Cc1cnc[nH]1)NC(=O)[C@@H]1CCC(=O)N1` as the compound, how does the outcome read?
A: inactive

Q: With `COc1ccc(CC2c3cc(OC)c(OC)cc3CC[N+]2(C)CCC(=O)OCCCCCOC(=O)CC[N+]2(C)CCc3cc(OC)c(OC)cc3C2Cc2ccc(OC)c(OC)c2)cc1OC` (stereo not drawn) as the compound, how does the outcome read?
A: inactive

Q: With `C=CC(=O)NC(C)C` as the compound, how does the outcome read?
A: inactive

Q: For `O=C(O[C@@H](C(=O)O)[C@@H](OC(=O)c1ccccc1)C(=O)O)c1ccccc1`, which outcome is on record?
A: inactive

Q: With `CN1C(C(=O)Nc2ccccn2)C(=O)c2sc(Cl)cc2S1(=O)=O` (stereo not drawn) as the compound, how does the outcome read?
A: inactive

Q: Which outcome does the source give for `CCCCOC(=O)C(=O)OCCCC` here?
A: inactive

Q: For `C=CCSSCCC`, which outcome is on record?
A: inactive

Q: For `COC(=O)[C@@H](N)Cc1ccc(O)c(O)c1`, which outcome is on record?
A: inactive

Q: With `CC(=O)Nc1ccc(S(=O)(=O)Nc2cc(C)on2)cc1` as the compound, how does the outcome read?
A: inactive

Q: For `COC(=O)NN`, which outcome is on record?
A: inactive

Q: For `O=C(O)/C=C/c1cnc[nH]1`, which outcome is on record?
A: inactive

Q: For `C=CCCCCCCCCCCC`, which outcome is on record?
A: inactive

Q: With `COc1ccc(C)cc1[N+](=O)[O-]` as the compound, how does the outcome read?
A: inactive

Q: Which outcome does the source give for `Cc1c(O)cc2c(c1C)O[C@](C)(CCC[C@H](C)CCC[C@H](C)CCCC(C)C)CC2` here?
A: inactive

Q: For `CCC(=O)OC(OP(=O)(CCCCc1ccccc1)CC(=O)N1C[C@H](C2CCCCC2)C[C@H]1C(=O)O)C(C)C` (stereo partly drawn), which outcome is on record?
A: inactive

Q: For `O=C1N=C2SCCN2C(=O)C1Cc1ccc(Cl)cc1` (stereo not drawn), which outcome is on record?
A: inactive

Q: For `CCCCCCCCCCCC[N+](C)(C)CCCS(=O)(=O)[O-]`, which outcome is on record?
A: inactive

Q: For `CCCC(=O)Nc1ncnc2c1ncn2[C@@H]1O[C@@H]2COP(=O)(O)O[C@H]2[C@H]1OC(=O)CCC`, which outcome is on record?
A: inactive

Q: Which outcome does the source give for `CC(C)(C)N(CCO)CCO` here?
A: inactive

Q: Which outcome does the source give for `Nc1nc(NC2CC2)c2ncn([C@H]3C=C[C@@H](CO)C3)c2n1` here?
A: inactive

Q: For `CCOC(=O)Nc1ccc2c(c1)N(C(=O)CCN1CCOCC1)c1ccccc1S2`, which outcome is on record?
A: inactive

Q: For `CCCCNc1c(C(=O)OCC)c(C)nc2c1cnn2CC`, which outcome is on record?
A: inactive
